Measurements as given in PubChem BioAssay AID463173 (ICCB-Longwood Screening Facility, Harvard Medical School, 2010).
The campaign covered roughly 52,000 compounds. About 1,700 (3.3%) were called active. The list comes from a sample in which actives are over-represented; it also holds similar structures and randomly drawn compounds. A number with no mark means an inactive call. No stated cut-off is given here; in the data, active means survival mostly below about 52% (no sharp cut-off); inactive means mostly above about 56%.

test system: Wild type; experiment: S. aureus survival, RN4220 and DeltatarO strains – OD600, teichoic acid synthesis inhibitors, primary screen (AID 463173); conditions: S. aureus RN4220 wild type/DeltatarO growth, OD600, 18 h, stronger effect = lower value, screened at 18.75 µg/mL (by protocol)

Row | SMILES | survival
1 | CCOC(=O)c1cccc(Nc2c3c(nc4ccccc24)CCC3)c1 | 73%
2 | N#Cc1ccccc1NC(=O)Cn1cnc2onc(-c3cccc(F)c3)c2c1=O | 105%
3 | CCCCNC(=O)CCn1c(=O)c2ccccc2n(Cc2cccc(Cl)c2)c1=O | 94%
4 | CCn1c(SC)nnc1C1CCCN(C(=O)Cc2cccnc2)C1 (stereo not given) | 89%
5 | CCOC(=O)CC(=O)CSc1nc2ccccc2c(=O)n1CCc1ccc(S(N)(=O)=O)cc1 | 71%
6 | O=C(CCSCc1ccc(Cl)cc1)NCc1ccc(F)cc1Cl | 79%
7 | CCOc1cccc2sc(NC(=O)c3ccc(S(=O)(=O)N4CCCCC4)cc3)nc12 | 75%
8 | CCCCN(C)CC(O)Cn1cc(/C=C/C(=O)c2ccc(Br)cc2)c2ccccc21 (stereo not given) | 15% (active)
9 | COc1ccc(-c2cc(C(=O)O)n(Cc3ccccc3)n2)cc1 | 63%
10 | COc1ccc(-c2nnn(CC(=O)Nc3sc4c(c3C#N)CCCC4)n2)cc1 | 109%
11 | CCOc1ccccc1C(=O)N1CCc2cc(OC)c(OC)cc2C1COc1ccc2c(C)cc(=O)oc2c1 (stereo not given) | 76%
12 | CN1C=CC=C/C1=C1\SC(=S)N(C2CCCCC2)C1=O | 120%
13 | Cc1ccc(Cn2c(CNC(=O)c3cccc(C)c3)nc3ccccc32)cc1 | 107%
14 | Cc1ccc(S(=O)(=O)c2nc(-c3ccccc3)oc2N2CCCCCC2)cc1 | 6% (active)
15 | CC(=O)Nc1nonc1-c1nnc(SCC(=O)Nc2ccccc2)n1-c1ccccc1 | 51%
16 | Fc1ccccc1Nc1c2c(nc3ccccc13)CCC2 | 102%
17 | COc1ccc(CCNC(=O)CCCCn2c(=O)c3ccccc3n(Cc3ccc(Cl)cc3)c2=O)cc1OC | 105%
18 | Fc1cccc(NCc2cccn2-c2nnc(N3CCOCC3)s2)c1 | 77%
19 | COc1cc(OC)c(N(C)C(=O)c2cc3c(s2)-c2ccccc2OC3)cc1Cl | 73%
20 | COc1ccc(-c2cc(OC(=O)c3cccc(Cl)c3)c3c(C)oc(C)c3c(=O)c2)cc1OC | 76%
21 | S=c1n(-c2ccccc2)cnn1CN1CCCCC1 | 96%
22 | COc1cc2c(c(OC)c1)C(c1cccc(F)c1F)CC(=O)N2 (stereo not given) | 82%
23 | Cc1ccc2nc(-c3ccc(O)cc3)c(Nc3ccc(Cl)cc3)n2c1 | 69%

Row | SMILES | survival
24 | CC(=O)N1CCc2c(sc3c2c(=O)n(-c2ccccc2)c(=O)n3CC(=O)c2ccc(F)cc2)C1 | 91%
25 | Cc1ccc(C)c(Cn2c(-c3cccs3)nc3ccccc32)c1 | 8% (active)
26 | COc1ccc(Cn2c(CNS(=O)(=O)c3ccc4c(c3)CCCC4)nc3cccnc32)cc1 | 133%
27 | CC1=C(c2ccc(C(C)C)cc2)S(=O)(=O)N=C1N1CCC(C(=O)NCCc2ccco2)CC1 | 1% (active)
28 | CC(NCc1ccc2c(c1)OCO2)C(=O)NC1CCCCC1 (stereo not given) | 103%
29 | COc1cc2ccccc2cc1C(=O)Nc1cccc(-c2nc3cc(C)ccc3o2)c1C | 75%
30 | Cc1cc(C)cc(OCC(=O)Nc2ccc(-c3nc4ccccc4s3)cc2)c1 | 88%
31 | O=S(=O)(Nc1nc2n(n1)C(c1ccc(F)cc1)C=C(c1ccc(Cl)cc1)N2)c1ccccc1 (stereo not given) | 57%
32 | CCOc1ccc(-c2cn3c(n2)sc2cc(C(=O)NCCCN4CCCCC4)ccc23)cc1 | -1% (active)
33 | CC(=O)N1CCc2c(sc3c2c(=O)n(-c2ccccc2C)c(=O)n3CC(=O)Nc2ccccc2)C1 | 69%
34 | Cc1ccc(CNC(=O)Cn2ncc3c([nH]c4ccc(C)cc43)c2=O)cc1 | 79%
35 | COc1ccc(CC(=O)NCCc2csc(-c3ccc(C(F)(F)F)cc3)n2)cc1 | -6% (active)
36 | CC(=O)Nc1cccc(NC(=O)c2c(-c3ccccc3)c(-c3ccccc3)nn(C)c2=O)c1 | 85%
37 | Cc1cccc(NC(=O)CCn2nc(C)c3c(C)n(-c4ccccc4)nc3c2=O)c1C | 65%
38 | CCCCn1c(SCC(=O)NCCCOC)nc2c(sc3ccccc32)c1=O | 133%
39 | CCCc1nn2c(=O)cc(COC(=O)c3cccc(NC(=O)c4ccc(OCC)cc4)c3)nc2s1 | -2% (active)
40 | CCCS(=O)(=O)Nc1cc2c(cc1NCc1ccccc1)n(C)c(=O)n2C | 82%
41 | COc1ccc(C(=O)Nc2ccccc2C(=O)OCc2cc(=O)n3nc(C4CC4)sc3n2)cc1 | 67%
42 | CCn1c(=O)c2cc(C(=O)N(CCN(C)C)Cc3ccccc3)sc2c2ccccc21 | 75%
43 | COC(=O)c1ccc([C@@H]2Nc3c(C)cc(C)cc3[C@@H]3C=CC[C@@H]32)cc1 | 87%
44 | O=C(NCCN1CCOCC1)N1CCNC1=O | 110%
45 | CC1=CC(C)C2C(=O)N(c3ccccc3)C(=O)C2C1 (stereo not given) | 111%
46 | CCCCNC(=O)CSC1=Nc2ccccc2C2=NC(CCC(=O)NCc3ccccc3OC)C(=O)N12 (stereo not given) | -2% (active)

Row | SMILES | survival
47 | CCc1cccc(CC)c1N(COC)C(=O)Cn1c(CC)nc2ccccc21 | 74%
48 | C=CCn1c2ccccc2c2ccccc21 | 80%
49 | Cc1cccc(N2CCN(S(=O)(=O)c3ccc(F)c(C(=O)Nc4cccc(Cl)c4C)c3)CC2C)c1 (stereo not given) | 100%
50 | COc1ccc(CCNC(=O)C(=O)NCC(c2cccs2)S(=O)(=O)c2ccc(F)cc2)cc1 (stereo not given) | 73%
51 | Cc1ccc2[nH]c(CSc3nnc(NC(=O)c4ccc(Cl)cc4)s3)cc(=O)c2c1 | 71%
52 | COc1ccc(C2C(=O)N(C3CCCCC3)CC(=O)N2C2CCCCC2)cc1 (stereo not given) | 76%
53 | CCc1ccc(-c2cc(C)no2)cc1S(=O)(=O)Nc1ccc(Cl)cc1 | 74%
54 | Cc1cccc(-c2nc(SCC(=O)Nc3cccc(C(F)(F)F)c3)n3[nH]c(=O)cc3n2)c1 | -3% (active)
55 | COc1ccc(CNC(=O)c2ccc3nc(CCc4ccccc4)oc3c2)cc1 | -2% (active)
56 | COc1ccc(NC(=O)CN2CCCN(Cc3ccc(Cl)cc3)S2(=O)=O)cc1Cl | 67%
57 | COc1ccc(CCNc2nc3ccccc3c3nc(-c4cccc(C)c4)nn23)cc1OC | 24%
58 | COc1ccc(CNC(=O)c2ccc3nc(CCc4ccccc4)oc3c2)c(OC)c1 | 131%
59 | CCOc1ccc(Cn2c(CNS(=O)(=O)c3ccc([N+](=O)[O-])cc3)nc3cccnc32)cc1 | 87%
60 | COc1ccc(OCC(=O)OCc2cc(=O)n3nc(-c4cccs4)sc3n2)cc1 | 87%
61 | Cc1ccc(CC(=O)N(Cc2nc(-c3ccc(C)cc3)no2)C(C)C)cc1 | -1% (active)
62 | CC1CCC(Nc2nc3c(-c4cccc(C(F)(F)F)c4)nnn3c3ccccc23)CC1 (stereo not given) | -1% (active)
63 | Cc1cccc(N2CCN(Cc3nnc(-c4ccc5c(c4)OCO5)o3)CC2)c1C | 83%
64 | CN(Cc1ccccc1)c1nc(-c2ccc(F)cc2)cc(C(F)(F)F)n1 | 80%
65 | COc1ccc(C2C(=O)N(C3CCCCCC3)CC(=O)N2Cc2ccccc2)cc1 (stereo not given) | 67%
66 | CCn1c(C(=O)NCc2ccc(C)cc2)cc2sc(Cl)cc21 | 78%
67 | Cc1ccc(S(=O)(=O)N2CCCc3cc(NC(=O)c4ccc(C(F)(F)F)cc4)ccc32)cc1 | 110%
68 | Cc1ccc(CNC(=O)Cn2c(=O)ccc3cc(S(=O)(=O)N4CCC(C)CC4)ccc32)cc1 | 10% (active)
69 | Cc1cc(Cl)ccc1NC(=O)C1CCCN(c2nnc(C)c3c(C)n(-c4ccccc4)nc23)C1 (stereo not given) | 70%

Row | SMILES | survival
70 | COCCCn1c(=N)c(C(=O)NCc2cccnc2)cc2c(=O)n3cccc(C)c3nc21 | 74%
71 | CCCc1cnc2c(c1SCC(=O)NCc1ccc(C)cc1)c(=O)n(C)c(=O)n2C | -6% (active)
72 | COc1ccc(C(=O)N2CCC(C(=O)Nc3ccc(Cl)cc3)CC2)cc1 | 122%
73 | NS(=O)(=O)c1ccc(CCNC(=O)CCn2c(=O)c3cccn3c3cccnc32)cc1 | 92%
74 | COc1ccc2c(Sc3ccc(Cl)cc3)c(C(=O)N3CCCCC3)[nH]c2c1 | 33%
75 | COc1ccc(-c2nc(CS(=O)CC(=O)NCc3ccccc3OC)c(C)o2)cc1 (stereo not given) | 123%
76 | COc1ccc(-c2cc(C(F)(F)F)nc(SCC(=O)NCCc3ccccc3)n2)cc1OC | 81%
77 | CCOC(=O)C1CCN(C(=O)Cn2ncc3c4ccccc4n(Cc4ccc(F)cc4)c3c2=O)CC1 | 80%
78 | COc1ccc(OC(C)C(=O)NCc2nc(-c3cccc(C)c3)no2)cc1 (stereo not given) | 87%
79 | Cn1ncc2c(NCc3ccc(Cl)cc3)ncnc21 | 75%
80 | CC(=O)C1=C(c2ccc(Cl)cc2)N(C(C)=O)n2c(nnc2C2CCCCC2)S1 | 85%
81 | Cc1c(-c2nsc(NC(=O)c3cccc(Cl)c3)n2)nnn1-c1ccccc1C(F)(F)F | -6% (active)
82 | Cc1cc(-n2c(C)nc3ccccc3c2=O)ccc1NC(=O)c1cccc([N+](=O)[O-])c1C | -2% (active)
83 | O=C(O)CCCn1c(=O)oc2ccccc21 | 99%
84 | CCCn1c2ccccc2c2cnn(CC(=O)NCC3CCN(Cc4ccccc4C)CC3)c(=O)c21 | 14% (active)
85 | COc1cc2ccccc2cc1C(=O)Nc1cccc(-c2nc3cc(C)c(C)cc3o2)c1 | 58%
86 | Cc1cccc(CN2C(=O)c3ccccc3Sc3ccc(C(=O)NCc4ccco4)cc32)c1 | 75%
87 | CCc1ccc(CNC(=O)c2ccc3c(c2)nc2n3CCC(C)C2)cc1 (stereo not given) | 127%
88 | COc1ccc(OC)c(-c2cc(C(=O)NCc3ccc(Cl)cc3)no2)c1 | 85%
89 | COc1ccc(NC(=O)NC2COc3ccccc3C2)c(OC)c1 (stereo not given) | 88%
90 | CCC(=O)Nc1ccc(CC)cc1-c1nc2ccccc2n(CC(=O)c2ccc(OC)cc2)c1=O | 74%
